Only some compounds are listed: those with a hit (about 17% of all), similar ones and a draw of the others.
TGFb SMAD3 inh: qHTS for Inhibitors of TGF-b; AID 588855, 2011; Potency, µM (series often up to 46.1 µM), hits mostly inhibitors; hit rate 1.2% among 410,000; HepG2 CAGA-GFP TGF-b/SMAD3 reporter, GFP fluorescence, 18 h; TGF-beta stimulated, 500 pg/mL final; also: nearly all actives have a fitted effect of over 65% in size
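Inhibition was scored as loss of TGF-beta-induced (500 pg/mL final, 18 hours, 37 degrees C) GFP in HEPG2 cells carrying a CAGA-GFP reporter, in DMEM with 1% FBS. Well GFP was summed per cell; Activity was normalised to unstimulated and stimulated DMSO wells, then concentration-response fitting.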
HT1080-NT tox: qHTS for induction of synthetic lethality in tumor cells producing 2HG: qHTS for the HT-1080-NT fibrosarcoma cell line. HT-1080-NT fibrosarcoma viability, CellTiter-Glo ATP luminescence, 48 h. Potency, µM (highest dose often 46.1 µM), actives largely listed as cytotoxic. hit rate 1.6% among 360,000;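 also: NT is the 2HG producing partner of a matched IDH1 knockdown line; nearly all actives have a fitted effect of over 55% in size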
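Viability of the 2HG-overproducing fibrosarcoma line after 48 hours of compound exposure at 37 degrees C was determined by luminescence with CellTiter-Glo, and concentration-effect curves were then fitted and categorized.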
TDP1 cell CPT: qHTS for Inhibitors of human tyrosyl-DNA phosphodiesterase 1 (TDP1): qHTS in cells in presence of CPT | chicken DT40 Tdp1-/-;hTDP1 cells + 20 nM CPT, ATP luminescence, 48 h | Potency, µM (doses to about 46.2 µM), usual class: inhibitors | hit rate 12% among 420,000; also: nearly all actives have a fitted effect of over 55% in size
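Chicken DT40 Tdp1-/- cells stably complemented with human TDP1 were seeded at 400 cells/well in medium containing 20 nM camptothecin, exposed to pin-transferred compounds, and grown at 37 °C for at least 48 hr. Viability was read as ATP luminescence.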
HT1080 IDH1KD tx: qHTS for induction of synthetic lethality in tumor cells producing 2HG: qHTS for the HT-1080-IDH1KD cell line. HT-1080 IDH1 knockdown viability, ATP luminescence, 48 h. Potency, µM (doses to about 46.1 µM), hits mostly cytotoxic. hit rate 2% among 360,000. AID 686971, 2013
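Assay cells: HT-1080 with IDH1 knockdown, 750 per well, RPMI/5% FBS. Exposure: 48 h at 37 °C following 2 h pre-incubation. Read: CellTiter-Glo luminescence; fitted concentration-response, curve class assigned.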
DT40 TDP1 no CPT: qHTS for Inhibitors of human tyrosyl-DNA phosphodiesterase 1 (TDP1): qHTS in cells in absence of CPT. DT40 Tdp1-/- hTDP1 cells, no CPT, ATP luminescence, 48 h. Potency, µM (top dose mostly 46.2 µM), hits mostly inhibitors. hit rate 15% among 420,000. AID 686978, 2013; also: nearly all actives have a fitted effect of over 55% in size
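No-CPT arm: Tdp1-/-;hTDP1 DT40 cells (400/well) plus compounds, incubated ≥48 hr at 37 °C. Readout CellTiter-Glo luminescence.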
HepG2 viability: qHTS for Inhibitors of TGF-b: Cytotox Counterscreen; hit rate 0.76% among 410,000; Potency, µM (doses to about 46.1 µM), most hits filed as cytotoxic; HepG2 CAGA-GFP viability, ATP luminescence, 18 h; AID 588856, 2011
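HepG2 CAGA-GFP cells (1000/well, DMEM with 1% FBS) received compound, then TGF-beta at 500 pg/mL final, and were incubated 18 hours at 37 degrees C. Viability was read by CellTiter-Glo luminescence. Media-only wells were set as complete cell-killing and DMSO as no toxicity.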
Each line names hits and unclear results; the compound was inactive in the other large screens. Calls follow the shape of the dose curve; as a rule, active = well fitted curve in the direction sought with a large enough effect; inconclusive = small, poorly fitted or top-dose-only effect, or another doubt; inactive = no such curve, though single readings can be large; an effect the other way counts as inactive or inconclusive.

O=C(Nc1ccccn1)c1sc2cc([N+](=O)[O-])ccc2c1Cl	TDP1 cell CPT 23µM, DT40 TDP1 no CPT inconclusive
Cc1cc(SCC(=O)N(C)C2CCS(=O)(=O)C2)nc2c(C)cccc12 (centres undefined)	DT40 TDP1 no CPT inconclusive
Cc1[nH]c2ccccc2c1C(c1ccncc1)N1CCCCC1 (centres undefined)	TDP1 cell CPT 13µM, DT40 TDP1 no CPT 16µM
Cc1c(O)ccc2c(CN(C)Cc3ccccc3)cc(=O)oc12	TDP1 cell CPT inconclusive, DT40 TDP1 no CPT 18µM
CCOC(=O)CN[C@H]1CCC2C3CC=C4C[C@@H](O)CC[C@]4(C)C3CC[C@@]21C (some centres undefined)	TDP1 cell CPT inconclusive, DT40 TDP1 no CPT inconclusive
COc1cccc(Oc2nc(-c3ccccc3O)nc3ccccc23)c1	none
CCCCC(c1nnnn1CCOC)N1CCN(C(=O)c2ccco2)CC1 (centres undefined)	TDP1 cell CPT 18.4µM
CCOc1ccc(C2=Nn3c(nnc3-c3ccc(OC)cc3)SC2)cc1	TGFb SMAD3 inh inconclusive, HT1080-NT tox inconclusive, TDP1 cell CPT 2.1µM, HT1080 IDH1KD tx 6.5µM, DT40 TDP1 no CPT 2.6µM
O=S(=O)(c1ccccc1)[C@@]1(c2ccc(Br)cc2)C[C@@H]2ON=C(c3cccc(Br)c3)[C@@H]2C1	TGFb SMAD3 inh inconclusive, TDP1 cell CPT inconclusive, DT40 TDP1 no CPT 18µM
CC(C)(C)c1ccc2cccc(F)c2n1	none
CCOc1cc(/C=C(\CC(=O)O)c2nc3ccccc3s2)ccc1OCC(=O)Nc1cccc(C(F)(F)F)c1	TDP1 cell CPT inconclusive, DT40 TDP1 no CPT inconclusive
CCOC(=O)N1CCC(NC(=O)c2ccc3c(c2)N(CC)CCS3)CC1	TDP1 cell CPT 21µM, DT40 TDP1 no CPT inconclusive
CCOC(=O)N1C/C(=C\c2ccccc2)C(=O)/C(=C/c2ccccc2)C1	TGFb SMAD3 inh 2µM, HT1080-NT tox inconclusive, TDP1 cell CPT 4.6µM, HT1080 IDH1KD tx inconclusive, DT40 TDP1 no CPT 3.7µM
CCc1nc(-c2ccc(OC)c(OC)c2)cc2cc(OC)c(OC)cc12	TDP1 cell CPT 16µM, DT40 TDP1 no CPT 21µM
CC(C)OC(=O)CSc1nc2ccccc2s1	none
CN1\C(=C/C=C/C=C/C=[N+](C)C)C(C)(C)c2ccccc21	TGFb SMAD3 inh inconclusive, HT1080-NT tox inconclusive, TDP1 cell CPT 2.6µM, HT1080 IDH1KD tx inconclusive, DT40 TDP1 no CPT 2.3µM
O=C(CCn1c(=O)c2cccn2c2cccnc21)N1CCN(c2ccc(Cl)cc2)CC1	TGFb SMAD3 inh inconclusive, TDP1 cell CPT 10.3µM, DT40 TDP1 no CPT 13µM (no result: HT1080-NT tox, HT1080 IDH1KD tx)
O=C(CSc1ncnc2ccccc12)Nc1cc(S(=O)(=O)N2CCCCC2)ccc1Cl	TDP1 cell CPT inconclusive, DT40 TDP1 no CPT 26µM
COc1coc(C(O)C[N+](=O)[O-])cc1=O (centres undefined)	TDP1 cell CPT 29µM, DT40 TDP1 no CPT inconclusive
CC(=O)c1cccc(NC(=O)CNC(=O)c2sc3ccccc3c2Cl)c1	HT1080-NT tox inconclusive, TDP1 cell CPT inconclusive, HT1080 IDH1KD tx inconclusive, DT40 TDP1 no CPT inconclusive
COc1ccc(N2CCN(C(=S)NC(C)c3ccccc3)CC2)cc1 (centres undefined)	TDP1 cell CPT inconclusive, DT40 TDP1 no CPT 15µM
O=C(Cc1cccs1)N=Nc1c(O)[nH]c2ccc(Br)cc12	TDP1 cell CPT 26µM, DT40 TDP1 no CPT inconclusive
CC(SCC(=O)Nc1ccc(F)cc1)c1nc2ccccc2c(=O)[nH]1 (centres undefined)	none
COc1cccc(-c2nc(-c3cccc(C)c3)nc3cc(Cl)ccc23)c1	none (no result: TGFb SMAD3 inh, HepG2 viability)
COc1ccc(CN2CCOc3ccc(CN4CCN(CCO)CC4)cc3C2)c2ccccc12	DT40 TDP1 no CPT inconclusive (no result: TGFb SMAD3 inh, HT1080-NT tox, HT1080 IDH1KD tx, HepG2 viability)
Cc1cccc(NC(=O)Cn2c(=O)n(CCCCCC(=O)NCc3ccccc3)c(=O)c3sccc32)c1	TGFb SMAD3 inh inconclusive, TDP1 cell CPT inconclusive, DT40 TDP1 no CPT inconclusive (no result: HT1080-NT tox, HT1080 IDH1KD tx)
COc1ccc(C(=O)/C=C2\Sc3ccccc3N2C)cc1	DT40 TDP1 no CPT inconclusive
COc1ccc(S(=O)(=O)N(C)C[C@@H]2Oc3c(NS(C)(=O)=O)cccc3C(=O)N([C@@H](C)CO)C[C@H]2C)cc1	none
CC(=O)C1=CCC(c2ccc(C)o2)N(S(=O)(=O)c2ccc(C)cc2)C1 (centres undefined)	TDP1 cell CPT 16.4µM, DT40 TDP1 no CPT 18.4µM
CCNC(=S)N1CCc2cc(OC)c(OC)cc2C1COc1ccc(F)cc1 (centres undefined)	none
CC(=O)N1c2ccc(S(=O)(=O)NCCC(=O)Nc3ccc(Br)c(C)c3)cc2CC1C (centres undefined)	TGFb SMAD3 inh 11.2µM, TDP1 cell CPT 8.2µM, DT40 TDP1 no CPT 5.17µM (no result: HT1080-NT tox, HT1080 IDH1KD tx)
Cn1c(=O)n(C)c2cc([N+](=O)[O-])c(N3CCN(C(=O)C(C)(C)C)CC3)cc21	TDP1 cell CPT 16µM, DT40 TDP1 no CPT 13µM
CCCN(C(=O)Cn1nc(Cc2cccnc2)c2ccccc2c1=O)c1ccc(C(C)C)cc1	TGFb SMAD3 inh 20µM, TDP1 cell CPT 23.1µM, DT40 TDP1 no CPT 25.9µM, HepG2 viability 12.6µM (no result: HT1080-NT tox, HT1080 IDH1KD tx)
COc1ccc(-n2nc3cc(C)c(NC(=O)c4ccc(-c5ccc(Cl)cc5)o4)cc3n2)cc1	none (no result: HT1080-NT tox, HT1080 IDH1KD tx)
